High-throughput results from PubChem BioAssay.
This is a sample that favours compounds with a hit; in the whole collection about 7.5% have one here.
SMN2 splice up: SMN2 splice variant enhancement; AID 1458; 210,000 compounds, 2.8% hits; Potency, µM (titrated, usually from 46.1 µM), most hits filed as activators; HEK293 SMN2-luciferase splicing reporter, luminescence, 30-36 h; note: nearly all actives have a fitted effect of over 55% in size
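qHTS luciferase splicing reporter: luminescence rises when SMN2 exon 7 is included in transfected HEK293 cells. Compound exposure lasted 30-36 h at 37C, with 4.5 mM final sodium butyrate as control, followed by a ONE-Glo read.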
NPC1 promoter act: activators of NPC1 promoter. Huh7 NPC1 promoter luciferase reporter, 24 h. Potency, µM (series often up to 9.22 µM), usual class: activators. AID 485313. 320,000 compounds, 2.4% hits; note: nearly all actives have a fitted effect of over 60% in size
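In 1536-well qHTS, Huh7 cells harboring an NPC1 promoter–luciferase construct received compound for 24 h; activation was quantified by luminescence following luciferase reagent addition.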
Luc counter: Kinase-Glo luciferase inhibition (counter-screen); 200,000 compounds, 0.28% hits; Q27757; AID 1379; Potency, µM (series often up to 38.3 µM), actives largely listed as inhibitors; Kinase-Glo luciferase, ATP luminescence, 8 min; note: nearly all actives have a fitted effect of over 60% in size
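Recombinant Kinase-Glo luciferase, 10 uM ATP (linear range), luciferin; imidazole pH 7.2 / KCl / MgCl2 / Tween / BSA buffer; 8 min RT; luminescence.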
Rab9 prom act: Rab9 promoter activation; Huh7 Rab9 promoter-luciferase reporter, luminescence, 24 h; Potency, µM (series often up to 9.22 µM), hits mostly activators; 320,000 compounds, 2.8% hits; AID 485297; note: nearly all actives have a fitted effect of over 60% in size
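Huh7 cells stably carrying Rab9 promoter–luciferase reporter, plated 1500 cells/well, compound added after 2 h and incubated 24 h at 37 °C; luciferase luminescence then read after 10 min with detection reagent.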
ELG1 genotoxic: genotoxicity induction in ELG1-luciferase HEK293T cells | HEK293T ELG1-luciferase reporter, luminescence, 16 h | Potency, µM (doses to about 46 µM), hits mostly activators | 330,000 compounds, 1.3% hits; note: nearly all actives have a fitted effect of over 60% in size
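After overnight (16 hr) compound treatment at 37 °C, ELG1-luciferase HEK293T cells were lysed with ONE-Glo; luminescence quantified 30 min later at room temperature.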
FLuc counter: inhibits or activates purified firefly luciferase, miR-21 counter-screen | purified FLuc, Km substrates, luminescence inhibition | Potency, µM (highest dose often 57.5 µM), actives largely listed as inhibitors | 360,000 compounds, 6.9% hits | AID 588342; note: nearly all actives have a fitted effect of over 55% in size
Target sequence (P08659 whole entry, looked up): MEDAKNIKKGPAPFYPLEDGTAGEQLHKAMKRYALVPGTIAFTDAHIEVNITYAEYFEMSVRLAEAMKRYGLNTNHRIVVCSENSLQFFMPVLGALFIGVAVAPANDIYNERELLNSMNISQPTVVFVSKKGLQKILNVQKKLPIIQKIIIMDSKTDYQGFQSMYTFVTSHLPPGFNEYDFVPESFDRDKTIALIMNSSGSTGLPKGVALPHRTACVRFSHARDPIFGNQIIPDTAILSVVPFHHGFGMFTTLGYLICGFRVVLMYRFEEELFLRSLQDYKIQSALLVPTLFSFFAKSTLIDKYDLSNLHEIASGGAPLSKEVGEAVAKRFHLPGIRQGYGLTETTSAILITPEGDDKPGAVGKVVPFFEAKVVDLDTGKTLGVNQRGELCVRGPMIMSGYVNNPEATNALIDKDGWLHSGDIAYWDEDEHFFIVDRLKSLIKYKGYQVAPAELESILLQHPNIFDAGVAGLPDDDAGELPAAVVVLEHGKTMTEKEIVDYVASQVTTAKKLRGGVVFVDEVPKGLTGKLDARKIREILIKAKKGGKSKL
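Purified P. pyralis luciferase (10nM final) with 10uM D-luciferin and 10uM ATP (Km levels) in 50mM Tris acetate pH 7.5, 10mM Mg acetate, 0.01% Tween-20, 0.05% BSA; qHTS 6-point titration, ~60 µM downward; luminescence read.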
Hits are given with their value; i = inactive; ? = inconclusive; nt = not tested or not shown; ! = not confirmed by another sample; [ ] = dose if it differs, or a comment. Calls come from the whole dose curve; as a rule, active = well fitted curve in the direction sought with a large enough effect; inconclusive = small, poorly fitted or top-dose-only effect, or another doubt; inactive = no such curve, though single readings can be large; an effect the other way counts as inactive or inconclusive.

SMILES	SMN2 splice up	NPC1 promoter act	Luc counter	Rab9 prom act	ELG1 genotoxic	FLuc counter
Oc1ccccc1OCc1nc2ccccc2s1	32µM	i	i	i	8.2µM	5.4µM
CSc1cccc(NC(=O)N2CCc3ccc(NC(=O)c4ccccn4)cc3C2)c1	nt	2.51µM	nt	3.98µM	i	8.49µM
CCOC(=O)CSc1nc2cc(OC)ccc2cc1C#N	11.2µM	0.794µM	i	1.26µM	0.82µM	?
CCN(CC)S(=O)(=O)c1ccc(C(=O)N2CC(=O)Nc3ccc(F)cc3C2c2ccccc2)cc1 (stereo not given)	i	nt	nt	nt	nt	i
COc1cccc(/C=N\NC(=O)Cn2nnc3ccccc32)c1O	nt	i	i	i	?	16.9µM
CCOC(=O)c1ccccc1NC(=O)N1CCC(CN2CCCCC2)CC1	nt	nt	nt	nt	nt	i
O=C(/C=C/c1cccnc1)c1ccccc1O	nt	i	nt	i	i	17µM
OC[C@@H]1O[C@@H](n2cnc3c(SCc4ccccc4)ncnc32)[C@@H](O)[C@H]1O	i[9.22 µM]	nt	i[7.66 µM]	nt	nt	nt
Cc1cccc(NC(=S)N2CCC(C(=O)c3ccc(F)cc3)CC2)c1C	i	i	i	i	i	i
COc1cccc(/C=N/NC(=O)c2cc(-c3cccn3C)n[nH]2)c1O	i	i	i	i	i	27µM
CCOc1cc(-c2cc(C(=O)O)c3c(-c4ccccc4)[nH]nc3n2)ccc1O	i	nt	nt	nt	nt	?
COc1cccc(-c2nnc(-c3ccccc3NC(=O)c3cccc(C(F)(F)F)c3)o2)c1	i	nt	nt	nt	nt	i
COc1ccc(Cn2c(O)c(C=Nc3ccc(OC)cc3)c3ccccc3c2=O)cc1	i	i	i	i	i	i
O=C(CSc1cn(CCNC(=O)c2ccccc2F)c2ccccc12)Nc1ccc2c(c1)OCCO2	i	nt	nt	nt	nt	13µM
Cc1ccc(N2NC(C)(c3cccs3)NC2=S)cc1 (stereo not given)	i	4.5µM	i	3.5µM	?	9.5µM
Cc1nn(C(=O)c2ccccc2F)c(C)c1S(=O)(=O)N1CCCCCC1	nt	nt	nt	nt	nt	i
O=C1C(=O)N(CCN2CCOCC2)C(c2ccccn2)/C1=C(/O)c1ccc(F)cc1 (stereo not given)	i	i	i	i	i	i
O=C(Nc1nnc(S(=O)(=O)N2CCN(c3ccc(F)cc3)CC2)s1)c1ccco1	nt	i	nt	i	i	19µM
Cc1noc(C)c1COC(=O)CNC(=O)c1cccc(F)c1	i	i	i	i	i	i
CN(C)S(=O)(=O)c1ccc(C(=O)NCCOc2ccc(F)cc2)cc1	i	i	i	?	13µM	?
C=CCNc1nc(NCc2ccccc2)c(C#N)c2c1CN(C)CC2	22.4µM	i	i	i	i	i
Cc1c(C(=O)OCC(=O)N(C)CC(=O)Nc2ccc(F)cc2)oc2ccccc12	nt	i	nt	i	i	i
O=C(Nc1cc2c(cc1C(=O)O)OCCCO2)c1ccc(C(F)(F)F)cc1	nt	3.98µM	nt	2.82µM	18.3µM	13.5µM
Cc1ccc(NC(=O)CCn2c(=O)[nH]c3ccsc3c2=O)cc1F	nt	i	nt	i	i	i
Cc1nc(C)c(-c2ccc(SCC(=O)Nc3ccc(C)c(Cl)c3)nn2)s1	nt	i	nt	i	i	?
SMILES	SMN2 splice up	NPC1 promoter act	Luc counter	Rab9 prom act	ELG1 genotoxic	FLuc counter
Cc1ccc(NC2=C(c3ccc(C(F)(F)F)cc3)C(=O)c3ccccc32)cc1C	i	nt	nt	nt	nt	i
COc1cccc(C2=Nc3cccc4cccc(c34)N2)c1	i	?	i	i	i	12µM
CN(c1ccccc1)S(=O)(=O)c1ccc(NC(=O)c2ccc(-c3ccccc3)cc2)cc1	nt	i	i	i	i	i
Cc1cnc(C(=O)Nc2ccc3c(c2)CCC3)cn1	11µM	?	i	0.5µM	?	2.4µM
CCC1CN(C(=O)N2CCC(C(=O)Nc3ccccc3F)CC2)c2ccccc2O1 (stereo not given)	nt	i	nt	i	i	11µM!
COc1ccc(-c2cn3cccnc3n2)cc1Br	?	i	i	i	?	19µM
Cc1cc(C)c2c(N)c(C(=O)c3ccc(Br)cc3)oc2n1	nt	i	nt	i	i	?
COc1ccc(-c2nsc3c(N4CCCCC4C)ncnc23)cc1 (stereo not given)	i	i	i	i	i	0.34µM
Cc1ccc2oc(-c3ccc(Cl)c(NC(=O)c4cc5ccccc5o4)c3)nc2c1	i	nt	nt	nt	nt	12µM
Fc1ccc2nc(Nc3nc4c(F)cc(F)cc4s3)sc2c1	nt	?	nt	i	i	8.5µM
CCN(C[C@H]1N[C@@](Cc2ccccc2)(C(=O)OC)[C@H]2C(=O)N(Cc3ccccc3)C(=O)[C@@H]12)C(=O)Nc1ccc(C(F)(F)F)cc1	nt	nt	nt	nt	i	nt
O=C(O)c1ccc2nc(-c3cc4cc(Cl)ccc4oc3=O)[nH]c2c1	nt	nt	nt	nt	nt	21µM
COc1ccc2c(CC(=O)N3CCc4ccccc43)coc2c1	15.8µM	2µM	i	3.16µM	?	3.38µM
O=C(CSc1ncnc2sc3c(c12)CCCC3)c1ccco1	i	i	i	?	i	12µM
Cc1ccc(C(=O)Nc2nnc(S(=O)(=O)N(C)Cc3ccc(Cl)cc3)s2)cc1	nt	nt	nt	nt	nt	i
O=C(O)c1cc(-c2cccnc2)nc2ccccc12	nt	i	nt	i	i	i
Cc1n[nH]c(=O)n1-c1ccc(OCc2ccccc2)cc1	nt	?	i	2.8µM	?	21µM
CC(C)N(CCNC(=O)c1ccc(Cc2nc3ccccc3[nH]2)cc1)C(C)C	nt	nt	i	nt	nt	nt
O=C(Nc1ccc(F)cc1)c1ccc(-n2cnnc2)cc1	nt	nt	nt	nt	nt	i
O=C(O)Cc1ccc(NC(=O)c2ccc(NC(=O)c3ccco3)cc2)cc1	i	i	i	i	i	?
Nc1cccc(NC(=O)c2cccs2)c1	?	i	i	i	i	i
Cn1cnc([N+](=O)[O-])c1N=C(N)N	nt	i	nt	i	i	i
CCN(CC)S(=O)(=O)c1cc(C(=O)NC2=NCCS2)ccc1Cl	i	i	i	i	i	?
S=C(NCCc1cccc(Cl)c1)NC1CCCCC1	nt	3.5µM	nt	2.8µM	?	19µM
Cc1ccc(-c2cc(=O)c3ccccc3[nH]2)cc1	i	i	i	?	i	19µM
SMILES	SMN2 splice up	NPC1 promoter act	Luc counter	Rab9 prom act	ELG1 genotoxic	FLuc counter
COc1ccc2c(c1OC)C(=O)N1c3ccccc3C(=O)OC21 (stereo not given)	i	nt	i	nt	nt	nt
CCN(CC)CCCNC(=S)N(CCO)Cc1cc2cc3c(cc2[nH]c1=O)OCCO3	nt	i	nt	i	i	i
Cc1nc2nc(-c3cccnc3)nn2c(C)c1Cl	nt	i	?	i	?	i
O=C1C2C3C=CC(CC3)C2C(=O)N1/N=C/c1c[nH]c2ccccc12 (stereo not given)	i	?	i	?	i	9.53µM
CN(C)c1ccc(NC(=O)CSc2nc(N)c(C(=O)Nc3ccc(N(C)C)cc3)s2)cc1	i	?	i	i	i	4.8µM
CC(=O)Oc1ccc(-c2ccc(C(=O)O)cc2)cc1	i	i	i	i	i	?
COc1cc(Cl)c(NC2=CC(=O)C(=O)c3ccccc32)c(OC)c1	nt	i	nt	i	i	i
